Source: ChEMBL document CHEMBL1201862, “PubChem BioAssay data set” (2004)

species: Mus musculus; test: Confirmation Concentration-Response Assay for Epigenetic Modulators.; format: functional

SMILES | Potency
CC(C)C(=O)NC(c1ccc(Cl)cc1Cl)c1ccc2cccnc2c1O (centres undefined) | 73.2 µM (active)
COc1ccc(C)cc1/N=N/c1ccc(O)c2ncccc12 | 77.1 µM (active)
CC(C)C(=O)NC(c1ccco1)c1cc(Cl)c2cccnc2c1O (centres undefined) | 341 µM (active)
COc1cccc(C(=O)NC(c2ccco2)c2cc(Cl)c3cccnc3c2O)c1 (centres undefined) | 77.1 µM (active)
